Compound activity deposited in PubChem BioAssay by National Center for Advancing Translational Sciences (NCATS).
Pf growth 96h: Primary qHTS for delayed death inhibitors of the malarial parasite plastid, 96 hour incubation | AID 504834, 2011 | P. falciparum luciferase reporter growth, 96 h | actives 6.9% (n = 320,000) | Potency, µM (series often up to 28.7 µM), most hits filed as inhibitors; active means well fitted inhibition curve with a large enough effect; inconclusive means small, poorly fitted or top-dose-only effect, or another doubt; inactive means no such curve, though single readings can be large or run the other way
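P. falciparum expressing integrated firefly luciferase grown in erythrocytes (2% hematocrit, 0.05% parasitemia final) with compounds for 96 hours at 37 C, 5% CO2. Growth inhibition read as loss of luminescence after adding luciferase detection reagent.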
SARS PLpro yeast: qHTS of Yeast-based Assay for SARS-CoV PLP; AID 485353, 2010; actives 0.19% (n = 330,000); Potency, µM (top dose mostly 32.9 µM), usual class: activators; S. cerevisiae expressing SARS-CoV PLpro, growth rescue; further: nearly all actives have a fitted effect of over 55% in size
NS1 function inh: qHTS Assay for Inhibitors of Influenza NS1 Protein Function | actives 0.4% (n = 270,000) | Potency, µM (highest dose often 46.1 µM) | AID 2326, 2010; further: actives are rising curves; nearly all actives have a fitted effect of over 50% in size
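OD600 was taken as the measure of yeast growth restored by compound in an NS1-expressing S. cerevisiae strain. Cells had been washed out of glucose medium and diluted 1:100 into galactose -URA medium, pH 6.0.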
RE007 growth inh: qHTS Assay for Inhibitors of the HIV-1 protein Vpr; actives 0.21% (n = 360,000); S. pombe RE007 Vpr strain, BacTiter-Glo ATP luminescence, 24 h; Potency, µM (top dose mostly 92.2 µM), hits mostly inhibitors; active means well fitted falling curve with a large enough effect; inconclusive means small, poorly fitted or top-dose-only effect; inactive means no such curve, though single readings can be large or run the other way; further: nearly all actives have a fitted effect of over 50% in size
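Fission yeast RE007 carrying one integrated HIV-1 vpr copy, seeded at OD 0.01 in PMG+AL medium with 23 nL pinned compound. Grown 24 h at 30 degrees; viability read by BacTiter-Glo luminescence after 5 min.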
Pf growth 48h: Primary qHTS for delayed death inhibitors of the malarial parasite plastid, 48 hour incubation; Potency, µM (series often up to 28.7 µM), actives largely listed as inhibitors; actives 5.9% (n = 310,000); P. falciparum luciferase growth in erythrocytes, 48 h; active means well fitted inhibition curve with a large enough effect; inconclusive means small, poorly fitted or top-dose-only effect, or another doubt; inactive means no such curve, though single readings can be large or run the other way
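Firefly luciferase activity from engineered P. falciparum reports growth; inhibitors lower the luminescent signal. Cultures contained 2% hematocrit erythrocytes at 0.1% final parasitemia.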
Flu NS1 inh: Assay for Inhibitors of Influenza NS1 Protein Function: Hit Validation. shares compounds with NS1 function inh. influenza NS1 function cell assay, 15-point titration. activity change, negative = inhibition, % at 32.9 µM. 1,400 tested, under 10 active
Flu PR8 replic: Assay for Inhibitors of Influenza NS1 Protein Function: Influenza virus replication assay in MDCK cells infected with virus A/PR/8/34; virus titer (log TCID50), log10 TCID50 at 5 µM; shares compounds with NS1 function inh; AID 504647, 2011; MDCK infected influenza A/PR/8/34, virus titer TCID50; hits give low values; actives 30% (n = 95); call rule not given here
Numbers stand for hits; . = inactive; ? = inconclusive; / = not tested or not shown; [ ] = dose if it differs, or a comment. Shown are actives, neighbours in structure and some others; about 9.5% of the full set was active somewhere. Unless noted, the call rests on the fitted dose curve.

SMILES | Pf growth 96h | SARS PLpro yeast | NS1 function inh | RE007 growth inh | Pf growth 48h | Flu NS1 inh | others
Fc1ccc(Cn2nnnc2CN2CCC(n3nnc4cc(C(F)(F)F)ccc43)CC2)cc1 | ? | . | 5µM | . | ? | ?
COc1ccc2oc(/C=C/N(C)C)c(C(=O)c3ccc(Cl)cc3)c2c1 | ? | . | 13µM | ? | ? | .
Cc1ccc(-n2c(Cn3c(C)nc4ccccc43)n[nH]c2=S)cc1 | ? | . | ? | . | . | .
COc1ccc(CCNC(=O)c2ccccc2NS(=O)(=O)c2cc(C(=O)O)ccc2OC)cc1 | . | . | ? | . | . | .
Cc1ccc2c(C)nc(Nc3nc(CSc4nnnn4-c4ccccc4)cc(=O)[nH]3)nc2c1 | / | . | 14µM | . | 2.3µM | .
CN(C)c1ccc(NC(=O)Cn2cc3c(n2)CCCC3)cc1 | ? | . | 10µM | . | ? | .
Cc1ccc(-n2nnnc2SCC(=O)c2cc(C)n(-c3cc(C)on3)c2C)c(C)c1 | . | . | ? | . | ? | .
CCCOc1ccc(-c2nc(-c3ccc(N)cc3)cs2)cc1 | . | . | 13µM | / | . | .
CC(=O)c1sccc1NC(=O)c1ccccc1C(=O)O | . | . | . | . | . | /
CCN(c1ccc(OC)cc1)S(=O)(=O)c1ccc2c(c1)CC(C)N2C(=O)C1CC1 (stereo not drawn) | ? | . | . | . | ? | /
O=S(=O)(c1ccc(S(=O)(=O)N2CCCC2)cc1)N1CCCCCC1 | .[5.75 µM] | . | . | . | . | /
O=C1CCCCC1(O)Cc1ccc2c(c1)OCO2 (stereo not drawn) | / | / | / | . | / | /
O=C(NCc1cc(C(F)(F)F)cc(C(F)(F)F)c1)C12CN(Cc3ccccc3)CC1C(c1cccc([N+](=O)[O-])c1)=NO2 (stereo not drawn) | ? | . | 22µM | ? | 13µM | . | Flu PR8 replic=7.3
O=C(NCCC(=O)N1CCN(C(=O)c2ccco2)CC1)c1ccc(Br)cc1 | . | . | / | . | . | /
CCOC(=O)c1c(C)[nH]c(C(=O)/C(C#N)=C/c2ccc(OCC)cc2)c1C | . | . | 4µM | / | . | .
CNC(=O)c1cc2cc(OC)ccc2n1CCN(C)C | . | . | 3.5µM | . | . | .
Cc1ccc(Cn2nnc3c(=O)[nH]c(C4CCN(S(=O)(=O)c5ccc(F)cc5)CC4)nc32)cc1 | / | . | 13µM | . | . | .
O=C(Nc1cccc(S(=O)(=O)NC2=NCCCCC2)c1)c1cc(-c2ccc(Cl)cc2)nc2ccccc12 | ? | . | 11µM | . | . | .
CC1CC(C)CN(S(=O)(=O)N2CCC(C(=O)NCCc3ccccc3)CC2)C1 (stereo not drawn) | . | . | ? | . | . | .
CN1CCc2cc(NC(=O)Nc3cccnc3)ccc21 | / | / | 25µM | / | / | .
CC1=C(C(=O)N2CCCC(N3CCN(c4ccccc4C)CC3)C2)OCCO1 (stereo not drawn) | ? | . | 2.5µM | . | . | .
Cc1nc2c(ccc3nc(NC(=O)c4ccc5c(c4)OCCO5)sc32)s1 | ? | . | ? | . | . | .
Cc1ccc(-n2c(SCC(N)=O)nc3c(oc4ccccc43)c2=O)cc1 | . | . | . | . | . | /
O=C(O)c1cccc(CN2C(=O)CSC2=O)c1 | ? | . | 22µM | . | . | .
O=C(NCCN1CCOCC1)c1ccc(NS(=O)(=O)c2ccccc2)cc1 | . | . | . | . | . | /
SMILES | Pf growth 96h | SARS PLpro yeast | NS1 function inh | RE007 growth inh | Pf growth 48h | Flu NS1 inh | others
Cc1nc2c(c(=O)n1CCC1=CCCCC1)c1nc3ccccc3nc1n2/N=C/c1ccco1 | 9.3µM | . | 10µM | . | 10µM | .
COc1ccc(CCNC(=S)NC2CCN(Cc3ccccc3)CC2)cc1 | ? | . | . | . | ? | /
O=C(Nc1ccc(Oc2ccc(NC(=O)c3ccco3)c(NC(=O)c3ccco3)c2)cc1)c1ccco1 | . | . | 8.9µM | . | ? | . | Flu PR8 replic=.
CC1(C)Cc2c(C#N)c(N3CCN(C(=O)c4ccco4)CC3)nc(-c3ccco3)c2CS1 | ? | . | 7.9µM | . | 4.7µM | .
CC(C)n1c(CNC(=O)c2ccccc2F)nnc1SCC(=O)c1ccc(F)cc1 | / | / | / | . | / | /
CCN(CC)CCN(C(=O)c1ccc2c(c1)CCCC2)c1nc2ccc(F)cc2s1 | ? | . | / | . | ? | /
O=S(=O)(NCc1ccc(Cl)cc1)c1cccc2cccnc12 | . | . | . | . | . | /
Cc1oc(-c2ccccc2F)nc1CS(=O)(=O)CC(=O)NCCCN1CC(C)CC(C)C1 (stereo not drawn) | ? | . | . | . | ? | /
O=c1cc(O)c2sc3nc(-c4cccnc4)cc(C(F)(F)F)c3c2[nH]1 | . | . | 10µM | . | . | .
O=C(O)c1c[nH]c2c([N+](=O)[O-])cccc2c1=O | / | / | / | . | / | /
Fc1ccccc1N1CCN(C2CCN(Cc3c[nH]c4ccccc34)CC2)CC1 | 3.7µM | . | 25µM | . | / | .
CCC(C)OC(=O)c1[nH]c2c(c1C)C(=O)CC(c1ccc(N(C)C)cc1)C2 (stereo not drawn) | . | . | 10µM | . | ? | .
Cc1ccc(N2CCN(C(=O)N3CCOCC3)CC2)c(C)c1 | ? | . | / | . | . | /
C/C(=N\NC(=S)Nc1ccc(C)c(C)c1)c1ccc(N2CCOCC2)cc1 | 3.7µM | . | 7.9µM | . | 12µM | ?
COc1cc(Cl)c(CN2CCC(CO)(CCOc3ccccc3)CC2)cc1OC | ? | . | . | . | ? | /
Oc1ccccc1Nc1ccccn1 | ? | . | ? | . | ? | .
Cc1ccc(NC(=O)NNC(=O)Cn2nc(-c3ccccc3)c(-c3ccccc3)c(C#N)c2=O)cc1 | ? | . | ? | . | ? | .
C/C(=N\NC(=O)C1CCCC1)c1ccc(Cl)cc1 | . | . | ? | . | . | .
C=CCN1C(=O)/C(=C2/Sc3ccccc3N2CC)SC1=S | . | . | . | . | ? | /
Clc1ccc(OCCCn2ccnc2)c(Br)c1 | . | . | . | . | ? | /
COC(=O)C(NC(=O)c1ccc(F)cc1)(Nc1ncc(S(=O)(=O)c2ccc([N+](=O)[O-])cc2)s1)C(F)(F)F (stereo not drawn) | 13µM | . | 7.9µM | . | ? | .
